# Measured values taken from PubChem BioAssay (NCI).
# This is part of a sample that, as a whole, favours compounds with a hit. Of some 79,000 tested, about 15% had one in any assay. A number with no mark means an inactive call. Active and inactive are the calls of the source. Cut-off read from the data, not from the text of the source: active = growth inhibition above about 70%; inactive = the rest.
# What was measured:
# [1] = NCI Yeast Anticancer Drug Screen. Data for the rad50 strain (AID 155);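 note: 0% = growth of vehicle-only cultures of the same strain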; conditions: S. cerevisiae rad50 strain growth inhibition; at 50.0 µM; hits give high values
# How it was run: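 A DNA repair-deficient yeast mutant serves as the test organism; compound-induced growth inhibition is calculated against vehicle-treated cells.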
# [2] = NCI Yeast Anticancer Drug Screen. Data for the mec2-1 strain (AID 157); conditions: S. cerevisiae mec2-1 strain, at 50.0 µM, hits give high values
# How it was run: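 mec2-1 yeast strain, carrying an alteration in DNA damage repair or cell cycle control, was exposed to compounds; growth inhibition was measured relative to vehicle-treated controls.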
# [3] = NCI Yeast Anticancer Drug Screen. Data for the sgs1 mgt1 strain (AID 161);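 note: 0% = growth of cultures given vehicle only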; conditions: S. cerevisiae sgs1 mgt1 strain, at 50.0 µM, hits give high values
# How it was run: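 Growth of a repair-deficient yeast mutant was monitored after compound treatment and expressed as inhibition relative to vehicle-treated cultures.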
# [4] = NCI Yeast Anticancer Drug Screen. Data for the cln2 rad14 strain (AID 165);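 note: 0% = growth equal to vehicle treated cultures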; conditions: S. cerevisiae cln2 rad14 strain, at 50.0 µM, hits give high values
# How it was run: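 Yeast carrying cln2 and rad14 alterations (cell cycle control and DNA damage repair) were exposed to compounds. Growth inhibition was measured against vehicle-treated controls.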
# [5] = NCI Yeast Anticancer Drug Screen. Data for the bub3 strain (AID 167); conditions: S. cerevisiae bub3 mutant strain, at 50.0 µM, hits give high values
# How it was run: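 Inhibition values come from growth of compound-treated mutant yeast normalised to vehicle-treated controls.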
# [6] = NCI Yeast Anticancer Drug Screen. Data for the mlh1 rad18 strain (AID 175); conditions: S. cerevisiae mlh1 rad18 strain growth inhibition; at 50.0 µM; hits give high values
# How it was run: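 Growth inhibition of the yeast strain was measured after compound exposure and expressed relative to vehicle-treated controls. The strain carries defined defects in DNA damage repair.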
SMILES,growth inhibition [1],growth inhibition [2],growth inhibition [3],growth inhibition [4],growth inhibition [5],growth inhibition [6]
CCOC(=O)c1ccccc1O,-17.8%,-5.8%,-8.6%,-38.4%,-12.4%,9.5%
COc1cccc(C(=O)c2ccncc2)c1OC,-10.2%,-4.65%,-5.6%,4.4%,1.1%,-4.85%
NC(=NC1CCCCC1)/N=C(/N)Nc1ccc(Cl)cc1,26.8%,0.2%,5%,-29.6%,4.7%,14.4%
COc1ccc(NC(=O)NCc2ccc(C)c(C)c2)cc1,-0.8%,38.8%,22.3%,-3.05%,20.1%,35%
CCOC(=O)c1cnc(-n2[nH]c(C)c(CCO)c2=O)[nH]c1=O,-11.2%,-46.9%,-33.1%,-6.15%,-8.9%,-37%
CC(=O)c1ccc(NC(=O)CSc2nc(C)nc3c2sc(=S)n3-c2ccccc2)cc1,-15.1%,-10.8%,-0.1%,-24.1%,-8.2%,-22.1%
Cc1nc(/N=C(/N)N(C)C)[nH]c(=O)c1C,1.7%,-27.6%,-11.6%,3.7%,4.05%,19.9%
Cc1ccc(NC(=S)SCc2ccc([N+](=O)[O-])cc2)cc1C,16.5%,14.8%,8.6%,-8.9%,12.9%,2.95%
CCOC(=O)N1C2C(c3ccccc3)=NC(C)(C)N2C(c2ccc([N+](=O)[O-])cc2)N1C(=O)OCC (stereo unspecified),17.9%,-7%,-4.55%,15.2%,-2.2%,-2.9%
Nc1ccc(Cl)cc1Br,6.35%,22.4%,-6.5%,5.5%,-7.05%,8.6%
Cc1cn(C2CC(O)C(CO)O2)c(=O)nc1NCC12CC3CC(CC(C3)C1)C2 (stereo unspecified),-1.7%,11.8%,-1.1%,-1.1%,-0.8%,-2.25%
CCN(CC(O)COc1ccc2c(c1)[n+]([O-])nc(N)[n+]2[O-])C(C)=O (stereo unspecified),46.5%,38%,40.3%,38.9%,31%,38.8%
NC(=O)c1[nH]c(COCCO)nc1N,-20.4%,-10.4%,14%,-14.9%,7.05%,22.4%
O=C1NCCN1CCCl,0.7%,-1.25%,-5.15%,1.5%,1.65%,6.25%
Cc1ccc(Cl)cc1NC(=O)Oc1ccc(C(C)(C)C)cc1Br,54.3%,57.1%,11.7%,1.5%,19.9%,60.2%
Cc1cc(C)[n+](C)c(/C=C\c2ccc(Cl)cc2)n1,7.3%,-6.95%,10.8%,3%,-4.45%,12.9%
CCOC(=O)C1=C(C(C)=O)C(c2cccc([N+](=O)[O-])c2)C(C(C)=O)=C(C(=O)OCC)N1,-1.8%,4.05%,-8.8%,-2.8%,-13.6%,7.25%
C#CCN(CC#C)C(=O)CCCCCCCCC=C,97% (active),96.5% (active),97% (active),86% (active),97.5% (active),97.2% (active)
O=C(O)c1c(CN2CCOCC2)c(O)c(O)c(O)c1CN1CCOCC1,-1.2%,0.15%,-7.1%,-2.3%,1.3%,5.5%
CCOC(=O)C(CC)(C(=O)OCC)C(C)CC (stereo unspecified),11.3%,-1.65%,15.1%,-5.9%,-7.55%,-1.25%
CC1CNC(=O)C(=O)N1 (stereo unspecified),-14.7%,-1.8%,1.75%,-13.4%,-10.9%,-8.05%

SMILES,growth inhibition [1],growth inhibition [2],growth inhibition [3],growth inhibition [4],growth inhibition [5],growth inhibition [6]
Oc1ccc(Br)cc1C=Nc1ccccc1,26.3%,18.9%,40.8%,29.4%,26.2%,14.9%
CCOC(=O)C1SC(=Nc2ccc(Cl)cc2Cl)N=C1C (stereo unspecified),-0.75%,-10.3%,4.4%,-19.2%,-2.85%,-10.8%
COC1/C=C\OC2(C)Oc3c(C)c(O)c4c(O)c(c(CN(C)C)c(O)c4c3C2=O)NC(=O)/C(C)=C\C=C/C(C)C(O)C(C)C(O)C(C)C(OC(C)=O)C1C (stereo unspecified),50.5%,-3.1%,-16.7%,28.2%,-29.9%,-6.45%
N#CCCOC(=O)Nc1ccccc1,21.9%,2.4%,-6.7%,-40.6%,-8.3%,0.6%
NNC(=O)C(=O)N/N=C(/CC1(O)C(=O)Nc2ccccc21)c1ccc(Cl)cc1Cl (stereo unspecified),-0.9%,4%,-15.9%,-53.4%,0.75%,-1.95%
O=C(OCCNC(=O)N1CCOCC1)OCCNC(=O)N1CCOCC1,-16.8%,-2%,-8.55%,40.6%,-3.2%,11.3%
O=C(Nc1ccccc1C(=O)NCc1ccccc1)/C(=C/c1ccccc1)NC(=O)c1ccccc1,7.25%,6.9%,-0.95%,4.05%,6.8%,-34.7%
Nc1cc(=O)[nH]c2ncnn12,18.2%,-12%,2.4%,6.2%,4%,20.1%
CCN1C(=O)/C(=C/c2ccc(OCC(=O)O)cc2)SC1=S,-6.9%,-10.9%,0.35%,-44.9%,-2.2%,-9.65%
CCCCCCC(=O)/C=C/c1ccc(Cl)cc1,11.9%,-22.1%,-3.1%,-6.5%,16.2%,-15.6%
C/C(=N\N(C)S(=O)(=O)c1ccc(C)cc1)c1ccccc1,10.1%,-6.9%,-5.5%,-30.1%,-10.1%,0.65%
CCCCCCOC(=O)C[n+]1ccc(C(N)=O)cc1,2.45%,17.1%,-15.2%,-14.8%,-18.8%,-1.9%
Cc1nnc(-n2nc(-c3ccc(Cl)cc3)cc2N)[nH]c1=O,54%,12.1%,22.4%,12.8%,23.4%,34%
COc1cccc(N2C(Cl)C(=O)C2c2c[nH]c3ccccc23)c1 (stereo unspecified),-31.4%,-37.2%,-47.6%,-23.1%,-28.9%,-47%
CCOC(=O)/C(=C/n1c(=S)[nH]c2ccc([N+](=O)[O-])cc21)C(=O)c1ccccc1,-7.55%,-44.8%,-12.9%,-1.35%,-16.7%,-4.65%
CC(C)(CCCCC(C)(C)NC1=NCCO1)NC1=NCCO1,-0.2%,-8.8%,9.9%,-20.6%,-4.45%,-9.4%
CN(C)CCC(c1ccccc1)c1ccccc1,-22.4%,-2.85%,13.7%,-13.6%,14.7%,-5.8%
COc1ccc2nc(NCCNCCO)cc(NCCNCCO)c2c1,-12.2%,-3.25%,1.2%,4.65%,-0.75%,11.3%
Nc1ccc(S(=O)(=O)NC(=O)NCc2ccccc2)cc1,0.7%,-5%,3.5%,-33%,-10.6%,-9.55%
C=CCCCCCCCCC(=O)OC1CCCCC1,-9.25%,0.2%,11.1%,-23.1%,15.4%,6.15%
